# About 2,000 (36%) of roughly 5,500 compounds were called active. Roughly 18% stayed inconclusive and do not appear here. The list shows a part of the results. A number with no mark means an inactive call. Rule as the data show it: active = normalized growth mostly below about 0.91 (no sharp cut-off); inconclusive = no clear call, values can overlap the other calls; inactive = mostly above about 0.92.
# Experiment: chemical genetic growth profiling, strain panel (AID 1159580);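 also: tested at 20 µM; growth read once vehicle control cultures reached saturation at 30 °C; 1 = growth at the plate median or of vehicle wells; lower values mean less growth of the strain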
# Settings: S. cerevisiae deletion strains, growth OD
# [1] = locus YAL040C, strain CLN3, active compounds read low
# [2] = locus YCL061C, strain MRC1 (second series), active compounds read low
# [3] = locus YDR363W, strain ESC2, active compounds read low
# [4] = locus YER002W, strain NOP16, active compounds read low
# [5] = locus YNL128W, strain TEP1, active compounds read low
# [6] = locus YNL153C, strain GIM3, active compounds read low
# [7] = locus YNL175C, strain NOP13, active compounds read low
# [8] = locus YNL197C, strain WHI3, active compounds read low
# [9] = locus YNL224C, strain SQS1, active compounds read low
# [10] = locus YOR083W, strain WHI5 (second series), active compounds read low
compound,measurement,setting,value
CCCn1c(=O)c2[nH]c(-c3ccc(S(=O)(=O)O)cc3)nc2n(CCC)c1=O,normalized growth,[1],0.994
same,normalized growth,[2],1.01
same,normalized growth,[3],0.958
same,normalized growth,[4],0.997
same,normalized growth,[5],1
same,normalized growth,[6],1.01
same,normalized growth,[7],0.985
same,normalized growth,[8],0.99
same,normalized growth,[9],1
same,normalized growth,[10],0.979
CC(C)CC(NP(=O)(O)O[C@@H]1O[C@@H](C)[C@H](O)[C@@H](O)[C@H]1O)C(=O)NC(Cc1c[nH]c2ccccc12)C(=O)O (some centres not stated),normalized growth,[1],1.01
same,normalized growth,[2],1.01
same,normalized growth,[3],1.01
same,normalized growth,[4],1
same,normalized growth,"locus YGR078C, strain PAC10, active compounds read low",1.02
same,normalized growth,"locus YGR229C, strain SMI1, active compounds read low",1.03
same,normalized growth,"locus YJR075W, strain HOC1, active compounds read low",1.03
same,normalized growth,"locus YMR307W, strain GAS1, active compounds read low",0.994
same,normalized growth,[5],0.993
same,normalized growth,[6],1.04
same,normalized growth,[7],0.998
same,normalized growth,[8],1
same,normalized growth,[9],0.997
same,normalized growth,[10],1.01
same,normalized growth,"locus YPL055C, strain LGE1, active compounds read low",1.02
same,normalized growth,"locus YPL241C, strain CIN2, active compounds read low",1.01
O=C1/C(=C/c2c(F)cccc2Cl)Cc2ccccc21,normalized growth,"locus YAR019C, strain CDC15, active compounds read low",0.965
same,normalized growth,"locus YBL105C, strain PKC1, active compounds read low",0.965
same,normalized growth,"locus YBR135W, strain CKS1, active compounds read low",0.959
same,normalized growth,"locus YBR136W, strain MEC1, active compounds read low",0.962
same,normalized growth,"locus YBR160W, strain CDC28, active compounds read low",0.964
same,normalized growth,"locus YDL017W, strain CDC7, active compounds read low",0.963
same,normalized growth,"locus YDL028C, strain MPS1, active compounds read low",0.96
same,normalized growth,"locus YDL101C, strain DUN1, active compounds read low",0.96
same,normalized growth,"locus YDL108W, strain KIN28, active compounds read low",0.967
same,normalized growth,"locus YDL132W, strain cdc53, active compounds read low",0.96
same,normalized growth,"locus YDL214C, strain PRR2, active compounds read low",0.96
same,normalized growth,"locus YDR052C, strain DBF4, active compounds read low",0.977
same,normalized growth,"locus YDR054C, strain cdc34, active compounds read low",0.961
same,normalized growth,"locus YDR226W, strain ADK1, active compounds read low",0.967
same,normalized growth,"locus YDR477W, strain SNF1, active compounds read low",0.945
same,normalized growth,"locus YER123W, strain YCK3, active compounds read low",0.876
same,normalized growth,"locus YER133W, strain GLC7, active compounds read low",0.948
same,normalized growth,"locus YFL009W, strain cdc4, active compounds read low",0.961
same,normalized growth,"locus YFL029C, strain CAK1, active compounds read low",0.961
same,normalized growth,"locus YFR003C, strain YPI1, active compounds read low",0.962
same,normalized growth,"locus YFR019W, strain FAB1, active compounds read low",0.903
same,normalized growth,"locus YFR028C, strain CDC14, active compounds read low",0.96
same,normalized growth,"locus YGR040W, strain KSS1, active compounds read low",0.947
same,normalized growth,"locus YGR052W, strain FMP48, active compounds read low",0.974
same,normalized growth,"locus YGR092W, strain DBF2, active compounds read low",0.841
same,normalized growth,"locus YHR030C, strain SLT2, active compounds read low",0.882
same,normalized growth,"locus YHR079C, strain IRE1, active compounds read low",0.884
same,normalized growth,"locus YHR082C, strain KSP1, active compounds read low",0.916
same,normalized growth,"locus YHR205W, strain SCH9, active compounds read low",0.871
same,normalized growth,"locus YIL147C, strain SLN1, active compounds read low",0.963
same,normalized growth,"locus YJL095W, strain BCK1, active compounds read low",0.927
same,normalized growth,"locus YJL128C, strain PBS2, active compounds read low",0.929
same,normalized growth,"locus YJL157C, strain FAR1, active compounds read low",0.945
same,normalized growth,"locus YJR016C, strain ILV3, active compounds read low",0.965
same,normalized growth,"locus YJR066W, strain TOR1 (second series), active compounds read low",0.906
same,normalized growth,"locus YJR066W, strain TOR1, active compounds read low",0.892
same,normalized growth,"locus YKL048C, strain ELM1, active compounds read low",0.968
same,normalized growth,"locus YKL067W, strain YNK1, active compounds read low",0.961
same,normalized growth,"locus YKL101W, strain HSL1, active compounds read low",0.965
same,normalized growth,"locus YKL193C, strain SDS22, active compounds read low",0.961
same,normalized growth,"locus YKL203C, strain TOR2, active compounds read low",1.03
same,normalized growth,"locus YLR113W, strain HOG1, active compounds read low",0.834 (active)
same,normalized growth,"locus YLR133W, strain CKI1, active compounds read low",0.955
same,normalized growth,"locus YLR403W, strain SFP1, active compounds read low",0.927
same,normalized growth,"locus YML070W, strain DAK1, active compounds read low",0.929
same,normalized growth,"locus YMR001C, strain CDC5, active compounds read low",0.961
same,normalized growth,"locus YMR205C, strain PFK2 (second series), active compounds read low",0.956
same,normalized growth,"locus YMR277W, strain FCP1, active compounds read low",0.963
same,normalized growth,"locus YNL006W, strain LST8, active compounds read low",0.97
same,normalized growth,"locus YNL020C, strain ARK1, active compounds read low",0.947
same,normalized growth,"locus YNL161W, strain CBK1, active compounds read low",0.965
same,normalized growth,"locus YNL183C, strain NPR1, active compounds read low",0.9
same,normalized growth,"locus YNL207W, strain RIO2, active compounds read low",0.965
same,normalized growth,"locus YNL222W, strain SSU72, active compounds read low",0.965
same,normalized growth,"locus YNL307C, strain MCK1 (second series), active compounds read low",0.885
same,normalized growth,"locus YOL078W, strain AVO1, active compounds read low",0.962
same,normalized growth,"locus YOL136C, strain PFK27, active compounds read low",0.92
same,normalized growth,"locus YOR061W, strain CKA2, active compounds read low",0.942
same,normalized growth,"locus YOR119C, strain RIO1, active compounds read low",0.952
same,normalized growth,"locus YOR231W, strain MKK1, active compounds read low",0.92
same,normalized growth,"locus YOR329C, strain SCD5, active compounds read low",0.963
same,normalized growth,"locus YPL031C, strain PHO85, active compounds read low",0.928
same,normalized growth,"locus YPL153C, strain RAD53, active compounds read low",0.947
same,normalized growth,"locus YPL204W, strain HRR25, active compounds read low",0.927
same,normalized growth,"locus YPL209C, strain IPL1, active compounds read low",0.968
same,normalized growth,"locus YPL256C, strain CLN2, active compounds read low",0.887
same,normalized growth,"locus YPR025C, strain CCL1, active compounds read low",0.957
same,normalized growth,"locus YPR106W, strain ISR1, active compounds read low",0.957
same,normalized growth,"locus YPR111W, strain DBF20, active compounds read low",0.957
same,normalized growth,"strain NNK1, active compounds read low",0.943
same,normalized growth,"strain TSCII, active compounds read low",0.962

# — PubChem BioAssay AID1159580 (chemical genetic matrix, 2015)
